Our source for the outcome values is PubChem BioAssay AID588851 (Broad Institute, 2011).

The test has as its target CAAX prenyl protease 2 (Saccharomyces cerevisiae (strain ATCC 204508 / S288c)) (UniProt Q03530). In words: inhibition of Rce1p peptide cleavage – biochemical, plate reader, dry powder retest, dose response (AID 588851).

Measured potencies and affinities stand elsewhere. Inconclusive results are not listed. Calls of active or inactive are those of the source.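 The calls were made as follows: active = compounds that lower the signal with a fitted half-maximal concentration at most ten times the top valid dose; inconclusive = flat curve with moderate inhibition, or an unreliable fit; inactive = the rest.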

Chain of CAAX prenyl protease 2 (Saccharomyces cerevisiae (strain ATCC 204508 / S288c)) (Q03530 whole entry, looked up): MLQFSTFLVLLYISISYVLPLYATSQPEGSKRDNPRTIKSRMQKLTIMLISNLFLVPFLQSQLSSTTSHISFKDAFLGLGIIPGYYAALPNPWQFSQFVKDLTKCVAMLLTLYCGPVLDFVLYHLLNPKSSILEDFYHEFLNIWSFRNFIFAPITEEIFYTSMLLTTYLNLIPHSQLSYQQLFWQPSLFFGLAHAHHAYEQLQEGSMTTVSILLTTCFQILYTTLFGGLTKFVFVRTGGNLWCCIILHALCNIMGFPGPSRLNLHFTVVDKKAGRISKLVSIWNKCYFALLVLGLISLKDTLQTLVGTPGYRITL

Consider `O=C(CCNC(=O)N1CC(=O)Nc2ccccc21)NCCc1cccc(F)c1`, for which the result was inactive.
